# Many of the other results were omitted from the sample, so hits are more common in it than they were.
# mHTT-CaM PPI inh = mutant huntingtin-calmodulin interaction inhibitors – biochemical, AlphaScreen, primary screen; P42858; AlphaScreen His-mHTT/GST-CaM binding, luminescence; inhibition, % at 15 µM; 3.6% of 190,000 active; AID 1671202, 2021
# Pf apPOL inh = Pf-apPOL inhibitors, biochemical, fluorescence. inhibition, % at 10 µM. 0.25% of 210,000 active. Recombinant Pf-apPOL, molecular beacon fluorescence, 1.5 h. Plasmodium falciparum apicoplast DNA polymerase (apPOL)
# A number is an active result; - = inactive; . = no result shown. No stated cut-off is given here; in the data, active means inhibition above about 50%; inactive means the rest.
SMILES,mHTT-CaM PPI inh,Pf apPOL inh
O=C1C(=Cc2cn(CC(=O)N3CCOCC3)c3ccccc23)C(=O)c2ccccc21,-,-
COc1ccc(Cl)cc1C(=O)Nc1c2c(nn1-c1ccc(F)cc1)CS(=O)(=O)C2,-,-
Clc1ccc(OCCN2CCOCC2)cc1,-,82
O=C(CC(NCc1ccco1)C(=O)O)Nc1cc(Cl)ccc1O (stereo not drawn),-,-
COc1ccc2oc(=Nc3ccccc3F)c(C(=O)NC(C)=O)cc2c1,-,92
CS(=O)(=NC(=O)Nc1ccccc1)c1cccs1 (stereo not drawn),.,-
Cc1ccc2nc(NC(=O)c3cnccn3)sc2c1,-,-
CC1(C)CC2CC(C)(CN2C(=O)/C(=C/c2ccco2)NC(=O)c2ccc(Cl)cc2)C1 (stereo not drawn),62.0,-
O=C(Nc1ccc2c(N3CCOCC3)ncnc2c1)c1cccc(Br)c1,54,-
Cc1ccnc(NC(c2ccncc2)c2ccc3ccc(C)nc3c2O)c1 (stereo not drawn),90,-
C=CCNC(=O)/C(=C\c1ccc2c(c1)OCO2)NC(=O)c1ccco1,-,-
Cc1ccc(NC2=C(NCCO)C(=O)c3ccccc3C2=O)cc1,67,-
COc1cc(C(=O)Nc2cccc(NC(=O)c3ccccc3)c2)cc(OC)c1OC,52,-
COc1ccc(NC(c2cccnc2)c2ccc3cccnc3c2O)cc1 (stereo not drawn),99.0,-
CCN1CCC2(CC1)N=C(c1ccccc1O)CC(c1ccc(Cl)cc1)N2 (stereo not drawn),60,-
CCS(=O)(=O)NC1CCCCCCC1,-,-
COc1cccc(C2C=C(c3ccc(Br)s3)Nc3nnnn32)c1OC (stereo not drawn),-,-
O=c1c2c(nc3cc(-c4ccco4)[nH]n13)CSC2,.,-
CCOC(Cn1c2ccccc2c2ccccc21)OCC,-,-
Cc1c(NC(=O)c2ncn[nH]2)cccc1-c1nc2ccccc2s1,51,-
Cc1nc2c(C(=O)NCCCN3CCOCC3)c[nH]n2c(=O)c1Cc1ccc(F)cc1Cl,-,-
O=C1NN(c2ccc(F)cc2)C(=O)/C1=C/c1cccc(Br)c1,70,-
O=C(Nc1nc(-c2cccnc2)cs1)c1ccc(S(=O)(=O)N2CCc3ccccc32)cc1,-,-
O=C(COc1ccc(F)cc1)N1CCC(n2nc(-c3ccsc3)ccc2=O)CC1,92,-
O=C(CSc1nc2ccccc2s1)Nc1ccccc1F,-,-
SMILES,mHTT-CaM PPI inh,Pf apPOL inh
CCC(=O)N1CCc2sc(S(=O)(=O)Nc3ccccc3)cc2C1,-,-
CC1=Nc2ccccc2C1=Cc1sc(=N)n(-c2nccs2)c1O,100.0,-
O=c1cccnn1CCNS(=O)(=O)c1ccccc1C(F)(F)F,-,-
O=C(CCNc1cccc(F)c1)c1cccc([N+](=O)[O-])c1,-,-
CCn1ccc(C(=O)N2CCCC2c2nc(-c3cccc(Cl)c3)no2)n1 (stereo not drawn),-,-
CCOC(=O)c1ccc(Oc2ccccc2)nc1,-,-
CCOc1ccccc1NC(=O)c1c(NC(=O)c2ccco2)sc2c1CCCC2,-,-
CCOC(=O)COc1ccc2c(=O)c(Oc3cccc(OC)c3)coc2c1,-,-
CN(C)C(CNC(=O)C1CCN(S(C)(=O)=O)CC1)c1ccsc1 (stereo not drawn),-,-
O=C1[C@H](Cc2ccccc2)NC/C=C\C[C@@H](c2ccco2)N1Cc1ccccc1,-,-
O=C(NCCCN1CCCC1)c1ccc(N2CCNC(c3ccccc3)C2)nc1 (stereo not drawn),55.7,-
Cc1oc(C2CCN(C(=O)c3ccc(C(F)(F)F)cc3)CC2)nc1C(=O)N1CCCC1,50.6,-
CSc1nc2ccccc2c2nc3ccccc3n12,-,-
O=C1CSC(c2ccc(F)c(F)c2)N1c1cccc(F)c1 (stereo not drawn),-,-
COc1ccc2cnoc(=O)c2c1OC,.,-
O=C(NCCc1cccnc1)C1CN(S(=O)(=O)c2ccccc2)CC12CCCCC2 (stereo not drawn),-,-
COC(CNC(=O)c1cnn2c(C)c(Cc3ccccc3)c(C)nc12)OC,-,-
OC(COC12CC3CC(CC(C3)C1)C2)CN1CCN(c2cccc(C(F)(F)F)c2)CC1 (stereo not drawn),-,-
O=[N+]([O-])c1cc(C(F)(F)F)cc([N+](=O)[O-])c1NCCCn1ccnc1,.,-
O=C(COc1ccc(F)cc1)N1CCC(CCOc2ccccc2)CC1,70,-
O=c1[nH]c(-c2ccc(F)cc2)nc2c1CCN(S(=O)(=O)c1ccc3c(c1)CCCC3)C2,-,-
NC(=O)CSc1nc2ccccc2nc1SCC(N)=O,-,-
O=C1c2ccccc2C(=O)c2cc(S(=O)(=O)Nc3ccccc3F)ccc21,-,-

# Screens deposited in PubChem BioAssay by University of Kansas High Throughput Screening Laboratory.
